# In PubChem BioAssay AID1259240 (Keith Lab, Institute of Cancer Science, University of …, 2017):
# Values without a mark were called inactive. Activity calls are given as the source filed them. Cut-off read from the data, not from the text of the source: active = fold change mostly below about -2 (no sharp cut-off); inactive = mostly above about -1.8.
# Test: modulation of TERT promoter-driven luciferase – cell-based, luciferase reporter, human, primary screen (AID 1259240)
# Conditions: A2780 TERT promoter luciferase reporter, 16 h; at 20 µM, fold versus average of vehicle-only wells
SMILES,fold change,outcome
COc1cc(OC)cc(-c2cc(N)n(S(=O)(=O)Cc3ccccc3)n2)c1,1.16,–
COc1ccc2cc3c(N)nn(C(=O)c4cncc(Br)c4)c3nc2c1,-1.5,–
COc1cc(OC)cc(-c2cc(N3C(=O)Nc4ccccc4N3O)n[nH]2)c1,-1.25,–
CCOC(=O)CCCSc1nc2sc(C)c(C)c2c(=O)[nH]1,-3.49 (active),–
O=C(CN1C(=O)c2ccccc2C1=O)Nc1nccs1,-1.42,–
C=CCNC(=O)c1onc(C)c1Cl,1.22,–
O=C(NCCCN1CCCC1)c1ccc2nc(N3CCOCC3)sc2c1,-1.09,–
O=[N+]([O-])c1c(Nc2ccc(Cl)cc2)n[nH]c1-c1nnco1,-2.07 (active),–
O=c1oc2cc(O)ccc2cc1S(=O)(=O)c1ccc(Cl)cc1,-2.04 (active),–
CCOC(=O)C1=C(CS(=O)(=O)c2ccccc2)NC(=O)NC1c1cccc(Br)c1 (centres undefined),1.6,–
OCCn1c(-c2ccc(Br)cc2)cn2c3ccccc3nc12,-1.06,–
Cn1c(=O)c2c(SCC(=O)Nc3ccc(F)cc3)nc(-c3ccco3)nc2n(C)c1=O,1.12,–
Cc1cc(C(F)(F)F)nc(Nc2nc3ccccc3o2)n1,-1.19,–
O=C(Cc1ccc(NC2=NC3CS(=O)(=O)CC3S2)cc1)Nc1ccc(F)cc1 (centres undefined),-1.7,–
CS(=O)(=O)Nc1ccc(C2=NN(S(C)(=O)=O)C(c3ccccc3)C2)cc1 (centres undefined),1.5,–
CC(C)n1cnc2cc(NCc3ccccn3)ccc21,-1.44,–
C=CCn1c(Oc2ccccc2Cl)nc2c1c(=O)n(C)c(=O)n2C,-2.84 (active),–
CCOC(=O)C1CCCN(c2c(NCCN(C)C)c(=O)c2=O)C1 (centres undefined),1.36,–
O=c1[nH]c2ncccc2c(=O)n1CCc1c[nH]c2ccccc12,-1.06,–
C=CCn1c(=N)n(CC(=O)C(C)(C)C)c2ccccc21,-1.1,–

SMILES,fold change,outcome
CCOC(=O)C1CCCN(c2c(N3CCOCC3)c(=O)c2=O)C1 (centres undefined),-1.15,–
COCCNC(=O)Cn1cc(/C=C2/C(=O)N(C)c3ccccc32)c2cc(Br)ccc21,-1.01,–
O=C(CN1C(=O)COc2ccc(S(=O)(=O)N3CCOCC3)cc21)N1CCOCC1,-2.24 (active),–
CCOc1ccc(/C=c2\sc3nc(=O)c(Cc4ccc(Cl)cc4)nn3c2=O)cc1OC,1.07,–
Cc1ccc(N2CCN(c3cc(C)nc4ncnn34)CC2)c(C)c1,-1.38,–
COc1ccc(S(=O)(=O)n2cnc3ccccc32)c(C)c1,-1.08,–
C=CCNC(=O)CSc1nc(-c2cccs2)cc(C(F)(F)F)n1,-1.55,–
O=C(Nc1cccnc1)c1ccc2c(c1)C1C3CCC(C3)C1C(c1ccccc1)N2 (centres undefined),-1.08,–
Cc1cc(C)cc(N2CN=c3s/c(=C4\C(=O)Nc5ccccc54)c(=O)n3C2)c1,-1.15,–
Cc1nc2sc3c(NC4CCCCC4)ncnc3c2c2c1COC(C)(C)C2,-1.55,–
CCOC(=O)C1=C(CS(=O)(=O)c2ccc(F)c(C)c2)NC(=O)NC1c1cc(OC)ccc1OC (centres undefined),1.23,–
O=C(Nc1ccc2nc3n(c(=O)c2c1)CCCCC3)C(=O)NC1CCCCC1,-1.44,–
Cc1ccc(N2CC(O)=C(c3nc4ccccc4c(=O)[nH]3)C2=N)cc1C,–,inactive
NC(=O)C1CCN(C(=O)CCCc2nnc3n4nc(-c5ccccc5)nc4c4ccccc4n23)CC1,-1,–
COc1ccc(NC(=O)CSc2nc(-c3ccco3)cc(C(F)(F)F)n2)c(OC)c1,-1.96,–
COc1ccc(NC(=O)CN2N=NC3C(=O)N(c4ccc(Cl)cc4)C(=O)C32)c(OC)c1 (centres undefined),-1.12,–
COc1ccc(C2C=C(c3cccnc3)Nc3nc4ccccc4n32)cc1 (centres undefined),–,inactive
O=C(CSc1nc2[nH]ncc2c(=O)n1-c1ccccc1)Nc1nsc(-c2ccc(Cl)cc2)n1,1.26,–
Nc1cc(-c2ccccc2)nn1S(=O)(=O)c1cccc([N+](=O)[O-])c1,1.1,–
